Screening results as filed in PubChem BioAssay.
D2 antagonist = D2 dopamine receptor (human) antagonism. P14416. HEK293 TREx D2 cells, calcium flux, dopamine EC80. inhibition, % at 10 µM. 340,000 compounds, 2% hits; in the data active = inhibition above about 30%; inactive = below that, where a call was filed; also: 0% is about no effect
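Compounds are added to dye-loaded, induced HEK293 T-REx cells coupled to calcium release via D2; after a 3 min kinetic read an EC80 dopamine stimulus is given and fluorescence is recorded for 3 more min.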
D2 PAM-1 = positive allosteric modulators of human D2 dopamine receptor; P14416; HEK293 T-REx D2, calcium flux, EC20 dopamine potentiation; potentiation, % at 10 µM; 340,000 compounds, 0.34% hits; AID 485347;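 active = potentiation over 3 SD above the plate norm, cut at about 30% in these data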; also: 0% is about no effect
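Potentiation of an EC20 dopamine calcium response is measured in a force-coupled, tetracycline-inducible Hek293 Trex D2 line. Compound-only kinetic reads over 180 s flag agonists before dopamine addition.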
D2 ag-1 = D2 dopamine receptor (human) agonism | 340,000 compounds, 0.53% hits | HEK293 T-REx D2 cells, calcium flux agonist mode | AID 485358 | activation, % at 2 µM | P14416;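 active = activation over 3 SD above normal in the single-dose calcium agonist read, cut at about 30% in these data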; also: 0% is about no effect
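HEK293 Trex D2 cells, tetracycline-induced, o/n 30 C 5% CO2; no-wash Ca dye, RT 30–90 min; 10-cycle baseline, 23 nl cpd added, kinetic Ca read 180 s; agonist hits = positive Ca response.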
D2 ag-2 = activates the human D2 dopamine receptor. P14416. DiscoveRx PathHunter D2 beta-arrestin, luminescence, 90 min; 100% = 57 uM dopamine signal. activation, % (no concentration beside the values). 360,000 compounds, 0.084% hits. AID 624465; in the data active = activation above about 40%
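Agonist mode: compounds alone added to overnight-plated D2 PathHunter cells for 90 min at 37 C, with 57 uM final dopamine (EC100) defining full response. Beta-arrestin recruitment detected by chemiluminescent reagent, read after 1 h at ambient temperature.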
B2AR arrestin = recruits beta-arrestin to the human beta2-adrenergic receptor; AID 492947; beta-arrestin recruitment to beta2AR, cell-based reporter; 330,000 compounds, 0.02% hits; P07550; Potency, µM (series often up to 46.1 µM), without a hit: at the highest dose activation, hits mostly activators; active = well fitted activation curve with a large enough effect;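 also: potency is read from the fitted curve at half-maximal effect; 0% = DMSO controls and full agonism = EC100 isoproterenol or metaproterenol; nearly all actives have a fitted effect of over 65% in size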
Target sequence (P07550 whole entry, looked up): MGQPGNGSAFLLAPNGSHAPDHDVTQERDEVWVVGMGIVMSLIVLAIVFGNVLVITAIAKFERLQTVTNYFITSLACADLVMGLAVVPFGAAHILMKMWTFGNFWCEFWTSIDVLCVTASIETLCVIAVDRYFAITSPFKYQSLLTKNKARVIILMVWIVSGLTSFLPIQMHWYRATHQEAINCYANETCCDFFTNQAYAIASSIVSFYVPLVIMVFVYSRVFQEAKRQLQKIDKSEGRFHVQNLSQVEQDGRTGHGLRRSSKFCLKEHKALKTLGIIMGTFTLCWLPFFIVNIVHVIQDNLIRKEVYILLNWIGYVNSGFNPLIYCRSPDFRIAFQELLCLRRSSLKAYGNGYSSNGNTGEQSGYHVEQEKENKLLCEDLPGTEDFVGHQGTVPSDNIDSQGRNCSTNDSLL
D2 PAM-2 = human D2 receptor positive allosteric modulation | P14416 | DiscoveRx D2 beta-arrestin cells, luminescence, 90 min; 100% = 57 uM dopamine signal | potentiation, % (concentration not given with the values) | 360,000 compounds, 0.23% hits | AID 624464; in the data active = potentiation above about 50%
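PathHunter D2 cells, attached overnight at 37 deg C, received compound in DMSO plus dopamine at EC20 (50 nM final) for 90 min at 37 deg C. Beta-arrestin recruitment was read as luminescence after 1 h with detection reagent at ambient temperature.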
Numbers without * were called inactive; ? = inconclusive; nt = no result shown. Compounds with a hit are over-represented: about 2.4% of the library has one in this group of screens.

SMILES | D2 antagonist | D2 PAM-1 | D2 ag-1 | D2 ag-2 | B2AR arrestin | D2 PAM-2
Cc1occc1C(=O)NNC(=O)c1ccccc1C(=O)O | 31* | -11 | -1 | -1 | 0% | -1
CCOC(=O)Cc1csc(NC(=O)c2cccc(OC)c2)n1 | 7 | 3 | 0 | -3 | 0% | 8
CCOC(=O)N1CCN(C(=O)c2cc(C)no2)CC1 | 21 | 30* | 0 | -3 | 0% | -2
CCc1ccc(NC(=O)N(Cc2cccnc2)Cc2ccco2)cc1 | -6 | 32* | 0 | -2 | 0% | -14
O=C1c2ccccc2C(=O)c2c(Nc3ccc(CCO)cc3)ccc(O)c21 | 19 | -4 | 1 | 41* | 0% | -14
CC(/C=C/c1ccccc1)=N\NC(=O)c1ccncc1 | -2 | -13 | 0 | 3 | -1% | 5
O=C(NC(=S)Nc1nc2c(s1)CCCC2)c1ccccc1 | 35* | -18 | 4 | -2 | 0% | -17
O=C(Cn1cc(/C=N/O)c2ccccc21)N1CCOCC1 | 39* | -5 | 1 | -5 | 0% | -9
COc1cc(C(=O)O/N=C(\N)c2ccccn2)cc(OC)c1OC | -9 | -15 | -1 | 5 | -1% | 12
COc1ccc(/C(N)=N/OC(=O)c2cccc([N+](=O)[O-])c2C)cc1OC | 8 | 11 | 1 | ? | 0% | 93*
Nc1nnc(SCC(=O)Nc2ccccc2N2CCOCC2)s1 | -8 | 15 | 1 | 1 | 0% | 9
Cc1ccc(S(=O)(=O)NCCc2nnc(SCc3cccnc3)n2C)cc1 | 11 | 33* | 0 | -1 | 0% | -6
CCCCCCOc1ccc(C(CC(=O)O)C(N)=O)cc1 (centres undefined) | -22 | 18 | 0 | -4 | 0% | -10
Cc1c(C(=O)NC(=S)Nc2cccnc2)cccc1[N+](=O)[O-] | -1 | 3 | 3 | -1 | 0% | -3
CCOc1ccc(NC(=O)c2cc(OC)nc3ccccc23)cc1 | 57* | -3 | -1 | -4 | -1% | -11
Cc1ccc(NC(=O)c2cc3c(=O)oc4ccc(C)cc4c3s2)nc1 | -18 | -2 | 0 | nt | 9% | nt
Cc1cc(=O)oc2cc(OCC(=O)NCCN3CCOCC3)c(Cl)cc12 | 6 | -4 | 1 | 0 | 0% | -11
O=C(Cc1cc(=O)[nH][nH]1)N/N=C/c1ccccc1Cl | -13 | 9 | 0 | -1 | 0% | 2
Cc1c(C(=O)NCC(c2ccco2)N2CCCC2)sc2ccccc12 (centres undefined) | nt | nt | nt | 5 | -1% | -15
CCOC(=O)C1CCCN(Cc2nc(N)nc(Nc3ccccc3OC)n2)C1 (centres undefined) | 34* | -10 | -1 | -4 | 0% | -6
O=C1c2ccccc2NC(c2ccc3c(c2)OCCO3)N1c1ccc2c(c1)OCCO2 (centres undefined) | -1 | 21 | -1 | -1 | -1% | 27
CCOC(=O)c1c(NC(=O)COC(=O)CNC(=O)c2ccc(Cl)cc2Cl)sc(C(=O)N(C)C)c1C | 9 | 32* | -1 | -1 | 0% | -5
Nc1nc(Nc2cccc(F)c2)nc(N2CCOCC2)c1[N+](=O)[O-] | -7 | -12 | 0 | 4 | 0% | -10
Cc1ccc(Cn2c(=N)c(C(=O)NCc3ccco3)cc3c(=O)n4ccccc4nc32)cc1 | 83* | -25 | -1 | -3 | 1% | -43
COc1ccc(CCNC(=O)/C=C/C(=O)O)cc1OC | -8 | 0 | 0 | -2 | 0% | 0
SMILES | D2 antagonist | D2 PAM-1 | D2 ag-1 | D2 ag-2 | B2AR arrestin | D2 PAM-2
CCOc1ccc2nc(SCC(=O)Nc3nonc3C)[nH]c2c1 | 7 | 0 | 0 | -3 | -1% | -1
O=C(CSCc1ccccc1Br)Nc1ccccc1 | -11 | 1 | -1 | -5 | 0% | -5
O=C(CN1CCN(C(=O)c2ccco2)CC1)NCc1ccc(Cl)cc1 | 32* | 20 | 0 | 2 | 0% | 7
Cn1c(=S)[nH]c2scc(-c3cccs3)c2c1=O | nt | nt | nt | 14 | 0% | 67*
O=C(NC1CC1)c1cc2c(s1)-c1ccccc1OC2 | 34* | -11 | -1 | -1 | 0% | -11
Cc1nc(N2CCN(Cc3ccc4c(c3)OCO4)CC2)c2cc(-c3ccccc3)sc2n1 | 4 | -11 | 1 | 5 | 0% | -9
CCc1c(C)nc2ncnn2c1NCCc1ccc(OC)c(OC)c1 | -6 | 10 | 1 | 0 | -1% | -4
CC(OC(=O)c1cccnc1SCc1cc(=O)n2ccccc2n1)c1ccccn1 (centres undefined) | 2 | 30* | -1 | 3 | -1% | -5
CCOC(=O)N1CCN(CC(O)COc2ccc(C)c(C)c2)CC1 (centres undefined) | 3 | -6 | 0 | 0 | 0% | -7
CN1C(=O)CSc2ccc(NC(=O)NCc3ccccc3)cc21 | 30* | -22 | -1 | -2 | 0% | -3
CCOc1cc(/C=N/NC(=O)c2ccc(N(C)S(=O)(=O)c3ccccc3)cc2)ccc1OC | 31* | -4 | 1 | -1 | 0% | -3
O=C(O)CN1C(=O)SC(Nc2ccccc2C(=O)O)C1=O (centres undefined) | 4 | -2 | 1 | -3 | 0% | -23
Cc1nc2c(-c3ccccc3)cnn2c(N2CCOCC2)c1C | 31* | -9 | 0 | -3 | 0% | -2
CN(c1ccccc1)C(c1ccc(F)cc1)c1nnnn1CC1CCCO1 (centres undefined) | -5 | 1 | 0 | -2 | 0% | -5
CCOC(=O)C1(CCOc2ccccc2)CCN(Cc2ccc(C)o2)CC1 | 42* | -17 | -1 | -1 | 0% | -19
c1cc2c3c(cccc3c1)NC(c1ccc3c(c1)OCO3)N2 | -16 | -9 | 2 | 44* | 0% | 3
Cc1ccc(NC(=O)Cn2c3ccc(F)cc3c3nc4n(c(=O)c32)CCS4)cc1F | -3 | 35* | 2 | -7 | 0% | -3
O=C(Nc1cccc(C(=O)N2CCOCC2)c1)c1ccccc1Br | -19 | 5 | 0 | -1 | -1% | 9
CN1/C(=C\C(=O)c2cccnc2)C(C)(C)c2ccccc21 | 32* | 3 | -1 | -2 | 0% | -8
Cc1c[nH]c2cccc(OCC(CNC(C)(C)C)OC(=O)c3ccccc3)c12 (centres undefined) | 70* | -19 | 0 | -4 | 9% | -18
O=C1NCCCc2c1oc1ccc(O)cc21 | -17 | -7 | 1 | -4 | -1% | -15
CC/C(=N\NC(N)=O)c1ccc(OC)c(OC)c1 | 38* | 5 | -1 | -6 | -1% | -14
